Data reported in PubChem BioAssay.

Tests used:
PEG-3 [1] = target: PEG-3 (UniProt Q6IN02); experiment: inhibition of PEG-3 promoter-driven reporter – cell-based, HeLa, luciferase, CREF/GAPDH counter-screen panel, dose response (AID 624167); conditions: CREF/GAPDH counter-screens; HeLa PEG-Prom luciferase reporter, overnight, run 1, dose range 1, at 100 µM (top of the series) unless noted
PEG-3 [2] = target: PEG-3 (UniProt Q6IN02); experiment: as above; conditions: CREF/GAPDH counter-screens; HeLa PEG-Prom luciferase reporter, overnight, run 2, dose range 1, at 100 µM (top of the series) unless noted
[3] = target: Tumor necrosis factor receptor superfamily member 10B (Homo sapiens) (UniProt O14763); experiment: viability loss of caspase-8 NB7 cells with TRAIL – with/without TRAIL, luminescence panel, confirmation (AID 651596); conditions: NB7 neuroblastoma + caspase-8, TRAIL sensitization, NB7 Caspase-8, with TRAIL, mean of runs, at 10 µM, stronger effect = higher value
Chain of Tumor necrosis factor receptor superfamily member 10B (Homo sapiens) (O14763 whole entry, looked up): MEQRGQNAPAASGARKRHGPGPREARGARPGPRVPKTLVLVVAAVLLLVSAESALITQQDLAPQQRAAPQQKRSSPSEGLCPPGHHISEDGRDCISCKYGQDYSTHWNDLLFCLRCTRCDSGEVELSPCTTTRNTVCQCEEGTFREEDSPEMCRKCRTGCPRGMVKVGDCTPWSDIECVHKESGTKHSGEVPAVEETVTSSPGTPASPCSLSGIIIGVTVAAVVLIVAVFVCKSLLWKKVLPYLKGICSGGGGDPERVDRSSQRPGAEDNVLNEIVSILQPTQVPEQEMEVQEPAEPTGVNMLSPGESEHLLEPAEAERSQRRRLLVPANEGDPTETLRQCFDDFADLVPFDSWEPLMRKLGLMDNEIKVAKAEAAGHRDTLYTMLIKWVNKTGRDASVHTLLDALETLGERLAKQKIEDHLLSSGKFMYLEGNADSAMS

[4] = as above; conditions: NB7 neuroblastoma + caspase-8, without TRAIL, NB7 Caspase-8, without TRAIL, mean of runs, at 10 µM
[5] = NFkB reporter suppression in cystic fibrosis bronchial cells – cell-based, uHTS hits, panel, cytotoxicity readout, dose response (AID 624344); conditions: CF bronchial epithelial cells, PAF-induced NFkB reporter inhibition, with PAF, run 1; at 79 µM (top of the series) unless noted
[6] = as above; conditions: CF bronchial epithelial cells, PAF-induced NFkB reporter inhibition, with PAF, run 2; at 79 µM (top of the series) unless noted

Chain of PEG-3 (Q6IN02 whole entry, looked up): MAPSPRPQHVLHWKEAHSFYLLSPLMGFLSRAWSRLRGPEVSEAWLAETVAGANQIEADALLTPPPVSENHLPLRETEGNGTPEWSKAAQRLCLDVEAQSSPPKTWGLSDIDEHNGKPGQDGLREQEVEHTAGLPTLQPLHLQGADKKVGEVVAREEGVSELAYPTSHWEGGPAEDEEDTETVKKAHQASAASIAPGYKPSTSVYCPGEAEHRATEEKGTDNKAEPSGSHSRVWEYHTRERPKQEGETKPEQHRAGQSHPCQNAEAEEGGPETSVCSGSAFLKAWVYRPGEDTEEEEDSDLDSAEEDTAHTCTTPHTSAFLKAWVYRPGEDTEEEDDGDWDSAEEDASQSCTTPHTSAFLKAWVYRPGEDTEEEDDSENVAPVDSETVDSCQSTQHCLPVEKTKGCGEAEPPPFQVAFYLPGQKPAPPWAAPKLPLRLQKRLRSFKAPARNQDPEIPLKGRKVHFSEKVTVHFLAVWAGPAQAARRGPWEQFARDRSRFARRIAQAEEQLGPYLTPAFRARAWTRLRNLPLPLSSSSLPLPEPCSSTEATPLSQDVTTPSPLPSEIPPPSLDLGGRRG

With `O=C(CCl)N1N=C(c2ccco2)CC1c1cccs1` (stereo not given) the inhibition (PEG-3 [1]) was 101%, the inhibition (PEG-3 [2]) was 99.3% and the activity [3] was 98.5%. For the same compound, the activity [4] was 97.8%.

`Cc1nn(C(C)(C)C)c(C)c1/C=N/OC(=O)Nc1ccc(Cl)cc1` gave an inhibition (PEG-3 [1]) of 98.8%, an inhibition (PEG-3 [2]) of 98.3% and an activity [3] of 94.2%. The activity [4] was 91.5%.

`CCc1nc(Cl)c(C#N)c2c1CCCC2` showed an inhibition [5] of 112% and an inhibition [6] of 105%.

With `COc1ccc(/C=N/Nc2nc(-c3cccnc3)nc3ccccc23)cc1OC` the inhibition [5] was 108% and the inhibition [6] was 96.6%.

For `N/C(=N\OC(=O)c1ccccc1)C(C(=O)NOC(=O)c1ccccc1)C1CCCCC1` (stereo not given), the inhibition (PEG-3 [1]) was 98.8%, the inhibition (PEG-3 [2]) was 102% and the activity [3] was 97.6%. For the same compound, the activity [4] was 94.9%.

With `Cc1cc(C)c2sc(N(CCCN(C)C)C(=O)c3ccc(S(=O)(=O)N4CCCc5ccccc54)cc3)nc2c1` the inhibition (PEG-3 [1]) was 97.5%, the inhibition (PEG-3 [2]) was 99.2% and the activity [3] was 31.6%. The activity [4] was 32.4%.

With `CCOC(=O)c1c(C)[nH]c(C(=O)N/N=C/c2ccc(Br)cc2)c1C` the inhibition [5] was 89.5% and the inhibition [6] was 83.1%.

In the case of `O=C(CCl)Nc1cccc(-c2cnc3ccccc3n2)c1`, the inhibition (PEG-3 [1]) is reported as 101%, the inhibition (PEG-3 [2]) is reported as 98.6% and the activity [3] is reported as 99.3%. For the same compound, the activity [4] was 99.2%.

`Cc1ccc(C(=O)Nc2cccc(C(F)(F)F)c2)cc1NC(=O)c1cnnc2ccccc12` showed an inhibition [5] of 105% and an inhibition [6] of 88.8%.

With `CCOc1ccccc1NC(=S)Nc1ccc2cn[nH]c2c1` the inhibition [5] was 104% and the inhibition [6] was 114%.

Work on `COc1cc(CCc2ccccc2)c(C(=O)O)c(O)c1C/C=C(/C)CCC=C(C)C` yielded an inhibition [5] of 104% and an inhibition [6] of 114%.

`COc1ccc(OC)c(-c2nnc3n2N=C(c2ccc(OC)c(OCC4CC4)c2)CS3)c1` gave an inhibition [5] of 113% and an inhibition [6] of 85.1%.

Compound `Brc1ccc2ncnc(NCc3ccccc3)c2c1` has an inhibition [5] of 108% and an inhibition [6] of 104%.

In the case of `CCOC(=O)c1c(C)cc2c(CO)n[nH]c(=O)c2c1C`, the inhibition [5] is reported as 104% and the inhibition [6] is reported as 95.8%.

`Cc1ccc2sc(N(CCCN(C)C)C(=O)c3ccc(S(=O)(=O)N4CCc5ccccc5C4)cc3)nc2c1C` gave an inhibition (PEG-3 [1]) of 82.2%, an inhibition (PEG-3 [2]) of 74.5% and an activity [3] of 75%. For the same compound, the activity [4] was 87%.

`COc1ccccc1N(C(=O)CCl)c1cn(C(C)=O)c2ccccc12` showed an inhibition (PEG-3 [1]) of 98.1%, an inhibition (PEG-3 [2]) of 102% and an activity [3] of 99.5%. For the same compound, the activity [4] was 98.3%.

With `CCCCCCCCCCCCCCCC(O)C[N+](C)(C)CCO` (stereo not given) the inhibition (PEG-3 [1]) was 102%, the inhibition (PEG-3 [2]) was 98.9% and the activity [3] was 95.8%. The activity [4] was 97.1%.

`Nc1nc(CCl)nc(Nc2cccc3ccccc23)n1` showed an inhibition (PEG-3 [1]) of 102%, an inhibition (PEG-3 [2]) of 100% and an activity [3] of 99.8%. The activity [4] was 98.7%.

`CC(=O)OC1CCC2(C)C(CCC3C4CC=C(C(C)=O)C4(C)OC(=O)CC32)C1` (stereo not given) gave an inhibition [5] of 99.2% and an inhibition [6] of 104%.

Work on `O=C(Nc1ccccc1)NN(C(=O)CCl)c1ccccc1` yielded an inhibition (PEG-3 [1]) of 102%, an inhibition (PEG-3 [2]) of 101% and an activity [3] of 98.3%. For the same compound, the activity [4] was 98.3%.

`Cc1ccc2sc(N(CCCN(C)C)C(=O)c3ccc(S(=O)(=O)N(C)Cc4ccccc4)cc3)nc2c1C` showed an inhibition (PEG-3 [1]) of 102%, an inhibition (PEG-3 [2]) of 99.1% and an activity [3] of 44%. The activity [4] was 32.9%.

Work on `Cc1ccccc1C(=O)N1CCN(c2ccc(NC(=O)c3cccc(OC(C)C)c3)cc2)CC1` yielded an inhibition [5] of 89.1% and an inhibition [6] of 86.4%.

In the case of `COCCn1c(C)cc(C(=O)COC(=O)c2ccccc2Br)c1C`, the inhibition (PEG-3 [1]) is reported as 95.9%, the inhibition (PEG-3 [2]) is reported as 94.1% and the activity [3] is reported as 79.5%. For the same compound, the activity [4] was 76.5%.
